Tau fluor counter: counter-screen for tau fibril formation inhibitors | tau K18 P301L Alexa594 fluorescence, heparin fibrillization | Potency, µM (titrated, usually from 57.7 µM), for inactives: at the top dose activity change, negative = decrease | 0.93% of 280,000 active | AID 1463; also: nearly all actives have a fitted effect of over 55% in size
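Human tau K18 P301L (15 uM unlabeled, 0.24 uM Alexa 594-labeled) in 100 mM sodium acetate pH 7 with 20 uM heparin, 6 hr at 37 C. ThT 30 uM added, 1 hr ambient; Alexa 594 FP and total fluorescence read at 555/632 nm.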
Sfp inh: inhibitors of Bacillus subtilis Sfp phosphopantetheinyl transferase; Q9F4F7; Biochemical Sfp PPTase activity, qHTS; 3.5% of 310,000 active; Potency, µM, for the others: largest response in the series, negative = inhibition, hits mostly inhibitors;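 also: the enzyme is Sfp with the accession as filed and its product quenches rhodamine fluorescence; 0% = enzyme reaction without inhibitor and -100% = no enzyme wells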
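Fluorescence-quenching assay: 15 nM Sfp-PPTase preincubated 15 min at room temperature with compound, then 5 uM rhodamine-CoA and 12.5 uM BHQ-2-labelled YbbR peptide added. Fluorescence (ex 525/em 598 nm) read at start and after 30 min; difference gives rate.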
PLK1 PBD inh: blocks phosphopeptide binding to human PLK1 polo-box domain. 2.8% of 360,000 active. P53350. Potency, µM, without a hit: max response, negative = inhibition, actives largely listed as inhibitors. Plk1 PBD binding of FITC phosphopeptide, fluorescence polarization; also: series mostly up to about 57 µM; nearly all actives have a fitted effect of over 65% in size
VDR inh: inhibitors of human vitamin D receptor. P11473. 0.93% of 400,000 active. VDR-SRC2-3 peptide fluorescence polarization, 2 h. Potency, µM, without a hit: max response, negative = inhibition, actives largely listed as inhibitors
Target sequence (P11473 whole entry, looked up): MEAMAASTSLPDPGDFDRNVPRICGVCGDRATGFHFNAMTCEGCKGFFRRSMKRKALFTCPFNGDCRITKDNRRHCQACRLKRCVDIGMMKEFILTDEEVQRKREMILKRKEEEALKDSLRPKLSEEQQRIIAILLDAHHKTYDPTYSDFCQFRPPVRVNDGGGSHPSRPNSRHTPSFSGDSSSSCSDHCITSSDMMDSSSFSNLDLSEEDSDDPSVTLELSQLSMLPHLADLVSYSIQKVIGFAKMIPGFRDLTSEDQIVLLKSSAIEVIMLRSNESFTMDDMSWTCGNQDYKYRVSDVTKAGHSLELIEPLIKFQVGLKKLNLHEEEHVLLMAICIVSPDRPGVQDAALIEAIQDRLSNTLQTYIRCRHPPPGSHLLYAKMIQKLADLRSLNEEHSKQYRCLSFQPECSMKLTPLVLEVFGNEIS
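The screen uses fluorescence polarization to detect compounds that interfere with recruitment of the SRC2-3 coactivator peptide to VDR; plates are read after 2 h at room temperature.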
Tau fibril FP: tau fibrillization inhibition (FP); P10636; K18 P301L tau heparin fibrillization, Alexa594 FP, 6 h; Potency, µM (top dose mostly 57.7 µM), without a hit: at the top dose activity, negative = inhibition, hits mostly inhibitors; 0.39% of 280,000 active; AID 1468; also: nearly all actives have a fitted effect of over 55% in size
Target sequence (P10636 561-689 P618L limits assumed): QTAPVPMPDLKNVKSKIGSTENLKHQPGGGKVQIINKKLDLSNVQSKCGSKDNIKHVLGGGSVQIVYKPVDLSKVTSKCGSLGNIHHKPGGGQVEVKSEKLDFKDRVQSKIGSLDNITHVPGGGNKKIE
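Read-out: fluorescence polarization of Alexa 594-labeled tau (0.24 uM), 555 nm excitation, 632 nm emission. Mixtures held 15 uM unlabeled K18 P301L, compound and 20 uM heparin, pH 7 acetate buffer, incubated 6 hr at 37 C.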
Tau ThT inhib: blocks human tau fibril formation measured by thioflavin T | Potency, µM (doses to about 57.4 µM), for the others: at the top dose activity, negative = inhibition, hits mostly inhibitors | P10636 | 2.1% of 270,000 active | AID 1460 | recombinant tau K18 P301L, heparin-induced fibrillization, ThT fluorescence; also: nearly all actives have a fitted effect of over 55% in size
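Using a mix of unlabeled (15 uM) and Alexa 594-labeled (0.24 uM) tau K18 P301L, heparin-triggered fibrillization over 6 hr at 37 C was scored by ThT fluorescence.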
The depositor's hits bear a star; ? = inconclusive; · = not tested or not shown; ! = not confirmed by another sample; [ ] = another dose, or the depositor's remark. Sampled rows, rich in hits. Any-hit rate of the full collection: about 6%. Calls follow the shape of the dose curve; as a rule, active = well fitted curve in the direction sought with a large enough effect; inconclusive = small, poorly fitted or top-dose-only effect, or another doubt; inactive = no such curve, though single readings can be large; an effect the other way counts as inactive or inconclusive. Unless noted, % is scaled to controls: 0 for no effect and ±100 for the full control effect; potency is read from the fitted curve at half-maximal effect.

SMILES	Tau fluor counter	Sfp inh	PLK1 PBD inh	VDR inh	Tau fibril FP	Tau ThT inhib
Cc1nc(-c2ccc(C(=O)N3CCOCC3)cc2)cs1	1.0%	2.2%	-1.9%	5.0%	2.4%	-2.2%
COc1ccc(C(C)=O)cc1CSc1nnc(Nc2ccccc2)s1	?	-6.1%	-13.0%	8.0%	4.2%	-10.2%
O=S(=O)([N-]c1nc2ccccc2nc1-[n+]1ccc(-c2ccncc2)cc1)c1ccccc1	-6.6%	10.6%	16.8µM*	8.1%	-2.2%	?
COc1cccc2c1C(=O)c1c(O)c3c(c(O)c1C2=O)C[C@@](O)(C(C)=O)C[C@@H]3O[C@H]1C[C@H](N)[C@H](O)[C@H](C)O1	-10.0%	50.1µM*!	?	?	25.1µM*	3.98µM*
Cn1c(=O)c(=O)n(C)c2cc(N3CCOCC3)c(NS(=O)(=O)c3ccc(Br)cc3)cc21	·	44.7µM*	-10.3%	-3.4%	·	·
Cc1cc(C)nc(SCC(=O)c2ccc(O)cc2O)n1	-20.1%	44.7µM*	-1.9%	-1.1%	?	-7.9%
CCOC(=O)c1sc(N2C(=O)C(O)=C(C(=O)c3ccco3)C2c2ccc([N+](=O)[O-])cc2)nc1C (stereo not drawn)	·	·	29.9µM*	89.1µM*	·	·
O=C(N/N=C/c1ccc(Br)cc1)c1ccc(NC(=O)c2ccccc2)cc1	·	·	0.3%	4.9%	·	·
COc1ccc2sc(N(CCCN(C)C)C(=O)c3ccc(S(=O)(=O)N4CCc5ccccc5C4)cc3)nc2c1	·	·	-4.2%	14.0%	·	·
COC(=O)c1ccc(-c2ccc(OC)c(C3C4C=CCC(C)C4C(=O)N3Cc3ccccc3)c2)cc1 (stereo not drawn)	·	-6.2%	·	-7.9%	·	·
O=[N+]([O-])c1cc(/C=N/O)ccc1Sc1ccccc1	?	70.8µM*	-8.1%	13.9%	-4.7%	?
Cc1ccc2nc(N(CCCN(C)C)C(=O)c3ccc(S(=O)(=O)N4CCc5ccccc5C4)cc3)sc2c1	·	50.1µM*	5.2%	15.5%	·	·
Cc1ccc(C(=O)Nc2nc(C)c(C(=O)N(C)C)s2)o1	·	2.4%	-15.5%	-10.8%	·	·
CNc1cc([N+](=O)[O-])ccc1N/C=C/C(=O)c1cccs1	?	8.5%	-12.6%	-7.9%	9.8%	15.8µM*
CCCc1cc(=O)[nH]c(SCC(=O)CSc2nc(CCC)cc(=O)[nH]2)n1	-26.2%	56.2µM*	-15.9%	?	?	15.8µM*
Cc1cccc(N2CCN(C(=O)c3ccccc3NC(=O)C3=CSCCO3)CC2C)c1 (stereo not drawn)	·	9.6%	23.8µM*	?	·	·
COc1ccccc1[C@H]1C(c2ccc(F)cc2)=NN(c2ccccc2)[C@@H]1CO	?	-7.8%	-6.3%	-9.1%	?	?
O=C(N/N=C/c1ccc(O)c(O)c1)N/N=C/c1ccc(O)c(O)c1	·	?	-10.0%	-27.9%	·	·
O=C(OCC(=O)N1N=C(c2ccc(Cl)cc2)CC1c1ccco1)c1cccnc1 (stereo not drawn)	·	·	-30.0%	39.8µM*	·	·
Cc1cc(C)[n+](-c2ccc(Oc3ccccc3)c(S(=O)(=O)[O-])c2)[nH]1	-0.1%	17.3%	26.7µM*	?	4.8%	-2.4%
COc1ccc(-n2cc(C(=O)N(CCN(C)C)Cc3ccccc3)c3ccccc3c2=O)cc1	-18.7%	·	·	-7.4%	-8.0%	-3.7%
COc1ccc2oc(=O)c(C(=O)N3CCN(C(=O)c4ccco4)CC3)cc2c1	·	-21.2%	29.9µM*	-13.4%	·	·
Cc1ccc(C)c(NC(=S)Nc2cccc3cnccc23)c1	-13.7%	31.6µM*	?	-25.6%	?	?
O=C(/C=C/Nc1ccccc1)c1ccccc1	-4.7%	1.3%	1.6%	-5.8%	3.9%	-1.1%
CCN(CC)c1ccc(C(=S)NC2CCCCC2)cc1	?	31.6µM*	23.8µM*	?	8.5%	?
SMILES	Tau fluor counter	Sfp inh	PLK1 PBD inh	VDR inh	Tau fibril FP	Tau ThT inhib
CCOc1cc(/C=C2\C(=O)N(c3ccc(C(N)=O)cc3)N=C2C)ccc1OC(=O)c1cccs1	?	56.2µM*	?	50.1µM*	?	?
CC(=O)Nc1ccn(C2OC(C(COC(C)=O)NC(=O)C(CCCCNC(=O)OCc3ccccc3)NC(=O)OC(C)(C)C)C(OC(C)=O)C2OC(C)=O)c(=O)n1 (stereo not drawn)	·	-3.5%	·	-5.0%	·	·
COc1cnc(-c2ccccn2)nc1N(C)C	-2.4%	15.8µM*	0.1%	-0.6%	-10.6%	?
C/C=C\C=C/C(=O)Nc1cccc(C2=NOC3(C2)C[C@@H](C(N)=O)N(C(=O)/C=C/CC)C3)c1 (stereo partly drawn)	0.9%	14.1µM*	?	-20.6%	-7.2%	-16.9%
CC(C)OC(=O)c1cc2c(OC[C@@H](O)CNC(C)(C)C)cccc2[nH]1	-11.1%	1.9%	·	0.5%	0.8%	-7.7%
Oc1ccccc1Nc1nc(NCc2ccco2)c2ccccc2n1	17.8µM*[quencher]	25.1µM*	5.6%	-8.9%	-10.0%	?
O=C(c1cc(-c2ccc(O)cc2)on1)N1CCN(c2ccccc2)CC1	?	-1.8%	33.6µM*	0.4%	?	?
NC(=O)C1(N2CCCCC2)CCN(C(=O)c2cc(COc3c(F)cccc3F)on2)CC1	·	·	-1.5%	·	·	·
CN(C)c1ccc(NC(=O)c2ccc(Cn3cc([N+](=O)[O-])cn3)cc2)cc1	?	-1.7%	6.3%	-2.7%	14.3%	12.6µM*
Cc1ccc(-n2nc(-c3cccnc3)cc2C(=O)N2CCOCC2)c(C)c1	-12.7%	-3.2%	?	-6.8%	-3.8%	-16.1%
O=c1cc(CSc2ccc(Cl)cc2)[nH]c2[nH]n(-c3ccccc3)c(=O)c12	-19.1%	2.8%	-17.2%	?	5.7%	?
Cc1cc(C(=O)O)ccc1-c1ccc(/C=C2\SC(=O)N(CC(=O)Nc3ccc4c(c3)OCO4)C2=O)o1	·	50.1µM*	·	·	·	·
O=C(CN1CCSc2ccccc21)N1CCN(c2cccc(Cl)c2)CC1	-27.0%	·	·	4.7%	12.1%	?
O=C(O)c1ccc(-c2ccccc2C(F)(F)F)s1	4.3%[126 µM]	-2.8%	·	126µM*	8.2%[126 µM]	-3.3%[126 µM]
O=C(/C=C/c1ccco1)Nc1cccc(S(=O)(=O)N2CCOCC2)c1	-13.9%	-14.2%	-5.1%	4.1%	-13.5%	-14.1%
Cc1ccc(C2C(C=Nc3c(C)n(C)n(-c4ccccc4)c3=O)=C(c3ccccc3)Oc3ccccc32)cc1 (stereo not drawn)	-9.0%	12.9%	21.2µM*	-12.0%	9.5%	-7.5%
CCOc1ccc(/C=C(\C#N)C(=O)Nc2ccccn2)cc1	·	20.2%	-0.2%	-16.5%	·	·
Cc1ccc(S(=O)(=O)N2CCC(C(=O)N3CCc4ccccc43)CC2)cc1C	·	·	-6.8%	-12.8%	·	·
O=[N+]([O-])c1cccn2cc(-c3ccc(Br)cc3)nc12	-13.8%	-3.9%	-26.1%	-11.2%	9.8%	5.01µM*
COc1ccc(-c2onc(C)c2C)cc1S(=O)(=O)N1CCc2ccccc21	?	·	·	4.5%	-7.1%	-15.7%
O=C1C(Cl)=C(NCCc2ccccc2)C(=O)c2ccccc21	·	·	2.67µM*	17.8µM*	·	·
COC(=O)N1CCC[C@@]2(CCN(Cc3nccs3)C2)C1	·	11.6%	·	-3.1%	·	·
CN(C)c1ccc(C(CNC(=O)c2ccc(C#N)cc2)c2c[nH]c3ccccc23)cc1 (stereo not drawn)	14.1µM*[quencher]	16.0%	4.3%	7.5%	?	?
Cc1ccc(CNc2oc(-c3ccco3)nc2C#N)cc1	-21.2%	-3.7%	2.5%	-0.3%	?	-10.6%
